Experimental findings from ChEMBL document CHEMBL4888484, “Replenishing the malaria drug discovery pipeline: Screening and hit evaluation of the MMV Hit Generation Library 1 (HGL1) against asexual blood stage Plasmodium falciparum ,using a nano luciferase reporter read-out” (2022) are described below.

The campaign covered roughly 150,000 compounds. About 540 (0.36%) showed an effect of 50% or more. This is one part of a sample in which strong results are shown more often than they occur.

The experiment deals with Plasmodium falciparum. The experiment is described as follows: Primary screen in NF54 nanoGlo assay, in single point, at 2uM, 72h; a lower Z score goes with more inhibition. It counts as functional, Erythrocyte. Conditions: timepoint 72 hour.
`COCCCN(CCC(=O)NCCc1ccccc1)C(=O)c1cc(C)oc1C`: the “% Inhibition” value was found to be 2% and the Z score is -0.18.

For the compound `CO[C@H]1CN(C2CCN(C(=O)CCc3c[nH]c4ccccc34)CC2)C12CCOCC2`, the “% Inhibition” value was -2% and the Z score is 0.27.

Regarding `Cc1nnc(CN(C)Cc2ccc3ccccc3n2)o1`, the “% Inhibition” value is -21% and the Z score is listed as 2.06.

Consider `O=C1CC[C@H](C(=O)N2CCCCO2)CN1CCN1CCOCC1`, for which the “% Inhibition” value was -15% and the Z score is 1.87.

Consider `O=C(NC(C1CC1)C1CC1)c1coc(COc2cccc(F)c2)n1`, for which the “% Inhibition” value is recorded as -6% and the Z score amounted to 1.01.

`O=C1NCCCN1C1CCN(Cc2ccc(Cl)c(C(F)(F)F)c2)CC1`: the “% Inhibition” value is 10% and the Z score is listed as -1.75.

Turning to `C[n+]1ccccc1/C=C/c1c[nH]c2ccccc12`, the “% Inhibition” value worked out at 91% and the Z score was -8.06.

In the case of `Cc1cccc(-c2noc(N3CCOCC3)c2CN(C(=O)CC(C)C)C2CC2)c1`, the “% Inhibition” value is -12% and the Z score came out at 1.29.

As to `COc1ccc2cc(-c3nc(CCN(C)C(=O)c4cccc(Cl)c4)no3)[nH]c2c1`, the “% Inhibition” value is given as -9% and the Z score is 1.75.

With `CC[C@H]1CN2C=NC(N3CCN(C(=O)Cc4ccccc4)CC3)=CC2=N1`, the “% Inhibition” value is on record as 56% and the Z score is given as -2.27.

Turning to `Cc1c([C@@H](NCC(=O)N2CCC(C(N)=O)CC2)C(C)C)oc2ccccc12`, the “% Inhibition” value was -13% and the Z score came to 1.5.

Regarding `Cc1cc(N(C)CCC2CC2)nc([C@H](C)N(C)CCC2CC2)n1`, the “% Inhibition” value was determined as 59% and the Z score is -9.38.

For `COc1ccc(Cn2c(C)c(C3=CCN(S(=O)(=O)c4cc(C)c(C)cc4C)CC3)c3ccccc32)cc1`, the “% Inhibition” value is 0% and the Z score was 0.05.

Regarding `Cc1nn(C)cc1-c1nn(-c2nc(C3CC3)cc(C(F)(F)F)n2)c(-c2cn(C)nc2C)c1C`, the “% Inhibition” value is listed as 46% and the Z score worked out at 0.79.

As to `O=C(NCCCn1ccnc1)[C@@H]1Cc2c(ccc3ccccc23)O1`, the “% Inhibition” value was 4% and the Z score worked out at -0.47.

Regarding `COc1ccc(CCc2nc(NC(=O)C(C)C)n[nH]2)cc1OC`, the “% Inhibition” value is listed as 13% and the Z score turned out to be -1.63.

`Cc1noc(C)c1N(C)C(=O)Nc1cccnc1`: the “% Inhibition” value came to -2% and the Z score is listed as 0.36.

Turning to `COc1cccc(N2C(=O)C[C@]3(CC3(c3ccccc3)c3ccccc3)C2=O)c1`, the “% Inhibition” value was 35% and the Z score was -0.08.

Regarding `C[C@H]1CCN(c2nc(-c3ccccn3)nc3c2CCC3)C1`, the “% Inhibition” value was determined as 90% and the Z score is listed as -12.13.

As to `Cc1ccccc1-n1c(=O)n(C2CCCCC2)c(=O)c2c1ncn2Cc1ccccc1`, the “% Inhibition” value was determined as -1% and the Z score is 0.09.

On to `N[C@H](C(=O)Nc1cncc(Br)c1O)C1CCOCC1`, for which the “% Inhibition” value is recorded as 10% and the Z score is recorded as -1.45.

Take `CC1=NN(c2ccccc2)C(=O)C12Cc1ccc(Cl)cc1N1CCCCC12` (stereo not drawn): the “% Inhibition” value is 8% and the Z score is on record as -1.22.

As for `O=C(NC1CCCC1)[C@@H](c1ccccc1)N1CCS(=O)(=O)CC1`, the “% Inhibition” value is given as 7% and the Z score was -0.84.

Regarding `COc1ccc(Cl)cc1N(Cc1ccccc1)Cc1ccccc1`, the “% Inhibition” value was -2% and the Z score is 0.32.

As to `Cc1nc(O)cc(CN2CCCCC2)n1`, the “% Inhibition” value was found to be -11% and the Z score was 1.95.

In the case of `O=C(Nc1ccccc1F)C1CCN(c2cc(C3CC3)ncn2)CC1`, the “% Inhibition” value is listed as -16% and the Z score is reported as 3.11.

With `O=C1CN(Cc2nc(-c3ccccc3)nn2C2CCCCC2)CCN1`, the “% Inhibition” value is -7% and the Z score is reported as 1.19.

On to `CCC1CCC(C(=O)NCC(=O)N2CCn3cncc3C2)CC1` (stereo not drawn), for which the “% Inhibition” value is recorded as -22% and the Z score came to 2.8.

Turning to `Cc1cccc(NC(=O)CN2CC(=O)NC[C@H]2c2ccccc2)c1C`, the “% Inhibition” value is -6% and the Z score is recorded as 0.77.

Regarding `c1ccc(COC[C@H](Nc2ncnc3ccccc23)c2ccccc2)cc1`, the “% Inhibition” value worked out at -12% and the Z score is 1.08.

Take `Cc1oc(-c2ccn[nH]2)cc1S(=O)(=O)Nc1cccc(Cl)c1`: the “% Inhibition” value is reported as 59% and the Z score was -0.35.

Turning to `Cc1ccc(O)c(CNCC2(c3ccccc3Cl)CCOCC2)n1`, the “% Inhibition” value was 98% and the Z score is -10.48.

On to `Cn1cccc(C(=O)N2CCC(c3nnc(C(F)(F)F)o3)CC2)c1=O`, for which the “% Inhibition” value is -12% and the Z score came out at 1.33.

In the case of `COc1cccc(C(=O)N2C[C@@H]3CC[C@H]2CN(Cc2c(C)noc2C)C3)c1`, the “% Inhibition” value was 4% and the Z score is -0.53.

As to `O=C(N[C@@H]1c2ccccc2OC[C@@H]1CO)[C@H](O)c1ccccc1`, the “% Inhibition” value is reported as -2% and the Z score was 0.41.

For the compound `COc1cc2cc(NC(C)=N)nc(C)c2cc1OC`, the “% Inhibition” value is recorded as 15% and the Z score is -1.95.

As for `COc1ccc(CC(=O)Nc2cc(C3CC3)nn2-c2nc(C)cc(=O)[nH]2)cc1`, the “% Inhibition” value turned out to be 0% and the Z score was -0.01.

Take `COc1ccc(CC(=O)N2CC3(C[C@H](N4CCCCC4)CO3)C2)cc1`: the “% Inhibition” value is given as -5% and the Z score is given as 0.75.

As to `C[C@@H](C(=O)Nc1nccs1)N1CCCC1`, the “% Inhibition” value is on record as -4% and the Z score was 0.56.

Turning to `CC(C)NC(=O)CN(C)CC(=O)Nc1cc(C2CCCC2)nn1-c1ccccc1`, the “% Inhibition” value is on record as 1% and the Z score worked out at -0.16.

Turning to `Cc1c(C(=O)NC[C@H]2CCCOC2)[nH]c2c(Cl)cccc12`, the “% Inhibition” value is given as -9% and the Z score worked out at 1.62.

`COc1cc(C(=O)Nc2nc(C)nn2C)ccc1Cl`: the “% Inhibition” value was found to be -9% and the Z score is 1.22.

Take `Cc1ccc(CNC[C@H](O)c2cccnc2)c(Br)c1`: the “% Inhibition” value is reported as 7% and the Z score is -0.68.

As for `CN(C)c1ccc([C@@H](CNC(=O)c2cccc(F)c2)c2c[nH]c3ccccc23)cc1`, the “% Inhibition” value was 2% and the Z score was -0.26.

Consider `COC(=O)[C@H]1CCc2nnc(Cc3ccc(F)cc3)n2C1`, for which the “% Inhibition” value is -9% and the Z score turned out to be 1.42.

As to `CCc1noc(Cc2c(C)nn(-c3ccccc3)c2C)n1`, the “% Inhibition” value is reported as -5% and the Z score is given as 0.89.

As for `O=C1N[C@H]2C[C@@H](C(=O)NC[C@H]3O[C@H](CCOc4cc(-c5ccccc5)ccc41)CC[C@@H]3O)N(Cc1ccc3c(c1)OCO3)C2`, the “% Inhibition” value is on record as 51% and the Z score is given as -1.36.

As for `Cc1ccc(-n2cc(NC(=O)c3cc(C)no3)cn2)c(C)c1`, the “% Inhibition” value is listed as -5% and the Z score was 0.56.

Take `O=C(NCC1CCOCC1)c1ccc(-c2ccc(C(F)(F)F)cn2)cc1`: the “% Inhibition” value is listed as 1% and the Z score is -0.21.

Turning to `OCCn1nc(Cc2cccs2)nc1CCN1CCCCCCC1`, the “% Inhibition” value was -16% and the Z score was 2.13.

Consider `CCOc1cc2c(cc1CN1CCN(C)[C@]3(CCC(=O)N(C)CC3)C1)CCC2`, for which the “% Inhibition” value is -10% and the Z score is listed as 1.92.

As to `CN(C)S(=O)(=O)N1CCC2(CCC(=O)N(CCc3ccccn3)C2)CC1`, the “% Inhibition” value is listed as -12% and the Z score is given as 1.7.

For `CC(C)c1nc(O)cc(CN2CCCCC2)n1`, the “% Inhibition” value came to 33% and the Z score is 1.16.

With `O=C(N[C@H]1CCn2nccc2C1)c1ccc(OC(F)F)cn1`, the “% Inhibition” value was -8% and the Z score amounted to 0.97.
